The text below walks through data of PubChem BioAssay (NCATS).

Records with an inconclusive call do not appear. A number with no mark means an inactive call. Calls of active or inactive are those of the source. The call rests on the fitted dose curve; in most records, active means well fitted curve in the direction sought with a large enough effect; inconclusive means small, poorly fitted or top-dose-only effect, or another doubt; inactive means no such curve, though single readings can be large; an effect the other way counts as inactive or inconclusive.

Experiment [1] can be described thus: qHTS of pediatric cancer cell lines to identify multiple opportunities for drug repurposing: Primary screen for BT-12 cells (AID 1347101). Further: nearly all actives have a fitted effect of over 25% in size. Further: potency means the concentration at half of the fitted maximal effect.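 On activity change, negative = cytotoxic: plate controls were DMSO for no effect and bortezomib positive control for full effect.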 The procedure, abridged:
(§1)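 Cells (500-1,000/well) rested 5 h, then received compounds for 48 h; metabolically active cells were measured by CellTiter-Glo luminescence. Final concentrations spanned up to 46 µM (MIPE, 11-point) or 0.59 nM-46 µM (NPC, 8-point) in primary screens, 11-point in follow-ups.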
Background: Quantitative high-throughput screening tests each substance at several concentrations.

Experiment [2] in a line: qHTS of pediatric cancer cell lines to identify multiple opportunities for drug repurposing: Primary screen for Rh18 cells (AID 1347102). Further: nearly all actives have a fitted effect of over 65% in size. Further: potency means the concentration at half of the fitted maximal effect. On activity change, negative = cytotoxic: on the % scale 0 is the no-effect control and ±100 the full control effect. Put shortly:
as §1

Experiment [3] in a line: qHTS of pediatric cancer cell lines to identify multiple opportunities for drug repurposing: Primary screen for OHS-50 cells (AID 1347103).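 Further: plate controls were DMSO neutral control for no effect and bortezomib positive control for full effect; nearly all actives have a fitted effect of over 40% in size.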 The procedure, abridged:
as §1

A short description of experiment [4]: qHTS of pediatric cancer cell lines to identify multiple opportunities for drug repurposing: Primary screen for RD cells (AID 1347104). Further: nearly all actives have a fitted effect of over 55% in size. Further: potency means the concentration at half of the fitted maximal effect.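 On activity change, negative = cytotoxic: plate controls were DMSO for no effect and bortezomib for full effect.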 The procedure, abridged: (§2)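 Quantitative HTS format: each compound titrated (MIPE 11 points from 0.78 nM, NPC 8 points from 0.59 nM) onto cells plated 5 hours earlier. After 48 h at 37 degrees C, CellTiter-Glo luminescence was recorded.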

Experiment [5] in a line: qHTS of pediatric cancer cell lines to identify multiple opportunities for drug repurposing: Primary screen for control Hh wild type fibroblast cells (AID 1347106).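 Further: series mostly up to about 46 µM; on the % scale 0 is the no-effect control and ±100 the full control effect; a drop in luminescence marks cytotoxicity and a rise apparent proliferation; nearly all actives have a fitted effect of over 55% in size.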 The procedure, abridged: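 Viability after 48 h compound treatment at 37C, 500-1,000 cells/well, read as ATP luminescence with CellTiter-Glo. Primary screens used 11-point (MIPE, 0.78 nM-46 µM) or 8-point (NPC, 0.59 nM-46 µM) final concentrations; follow-up screens used 11-point dilutions.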

The nature of experiment [6]: qHTS of pediatric cancer cell lines to identify multiple opportunities for drug repurposing: Primary screen for Rh30 cells (AID 1347107). Further: series mostly up to about 46 µM; on the % scale 0 is the no-effect control and ±100 the full control effect; nearly all actives have a fitted effect of over 75% in size. The procedure, abridged:
as §1

The nature of experiment [7]: qHTS of pediatric cancer cell lines to identify multiple opportunities for drug repurposing: Primary screen for Rh41 cells (AID 1347108). Further: nearly all actives have a fitted effect of over 70% in size. Further: potency means the concentration at half of the fitted maximal effect.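 On activity change, negative = cytotoxic: series mostly up to about 46 µM; luminescence drop marks cytotoxic hits.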 The procedure, abridged:
as §2

The nature of experiment [8]: qHTS of pediatric cancer cell lines to identify multiple opportunities for drug repurposing: Primary screen for MG 63 (6-TG R) cells (AID 1347105). Further: nearly all actives have a fitted effect of over 50% in size. Further: potency means the concentration at half of the fitted maximal effect. On activity change, negative = cytotoxic: on the % scale 0 is the no-effect control and ±100 the full control effect. The procedure, abridged: as §2

With `CC(C(=O)O)c1ccc(C(=O)c2ccccc2)s1` (stereo not given), the Potency result in experiment [1], in experiment [2], in experiment [3], in experiment [4], in experiment [5] and in experiment [6] was “inactive” in each case. Further, in experiment [7], the Potency entry was “inactive”.
For `c1ccc2sc(SN3CCOCC3)nc2c1`, the Potency result in experiment [1], in experiment [2], in experiment [3], in experiment [4], in experiment [8] and in experiment [5] was “inactive” throughout. The Potency entry in experiment [6] and in experiment [7] was “inactive” each time.
For the compound `CC(C)(C)c1nnc(NS(=O)(=O)c2ccc(N)cc2)s1`, the Potency entry in experiment [1], in experiment [2], in experiment [4], in experiment [8], in experiment [5] and in experiment [6] was “inactive” each time. Further, the Potency result in experiment [7] is “inactive”.
As to `CCCOC(=O)c1ccc(O)cc1`, the Potency entry in experiment [1], in experiment [2], in experiment [4], in experiment [8], in experiment [5] and in experiment [6] was “inactive” each time. For the same compound, the Potency entry in experiment [7] was “inactive”.
On to `C=CCCCCCCCCC(=O)O`, for which the Potency result in experiment [1], in experiment [2], in experiment [4], in experiment [8], in experiment [5] and in experiment [6] was “inactive” throughout. Further, in experiment [7], the Potency entry is “inactive”.
Consider `O=C(O)Cc1cccc(-c2cc(CCCCCCc3ccc(O[C@H]4O[C@H](CO)[C@@H](O)[C@H](O)[C@@H]4O)c(-c4cccc(CC(=O)O)c4)c3)ccc2O[C@H]2O[C@H](CO)[C@@H](O)[C@H](O)[C@@H]2O)c1`, for which the activity change, negative = cytotoxic is 15.7% [at 0.745 µM] in experiment [1]; 18.6% [at 0.597 µM] in experiment [2]; 16.2% [at 0.597 µM] in experiment [4]; -10.3% [at 0.597 µM] in experiment [8]; 2.02% [at 0.597 µM] in experiment [5]; 18.7% [at 0.597 µM] in experiment [6]. In addition, the activity change, negative = cytotoxic in experiment [7] is 21.7% [at 0.597 µM].
Consider `Nc1ccc(O)c(C(=O)O)c1`, for which the Potency result in experiment [1], in experiment [2], in experiment [4], in experiment [8], in experiment [5] and in experiment [6] was “inactive” in each case. Also, the Potency entry in experiment [7] is “inactive”.
On to `CN(C)[C@@H]1C(=O)C(C(=O)NCN2CCCC2)=C(O)[C@@]2(O)C(=O)C3=C(O)c4c(O)cccc4[C@@](C)(O)C3C[C@@H]12` (stereo not given in full), for which the Potency entry in experiment [1], in experiment [2], in experiment [3], in experiment [4], in experiment [8] and in experiment [5] was “inactive” in each case. The Potency entry in experiment [6] and in experiment [7] was “inactive” in each case.
For the compound `CCCCCCCCCCCCCCCCCC(=O)O`, the Potency result in experiment [1], in experiment [2], in experiment [3], in experiment [4], in experiment [8] and in experiment [5] was “inactive” throughout. Further, the Potency entry in experiment [6] and in experiment [7] was “inactive” throughout.
Consider `CO[C@@]1(NC(=O)Cc2cccs2)C(=O)N2C(C(=O)O)=C(COC(N)=O)CS[C@@H]21`, for which the Potency result in experiment [1], in experiment [2], in experiment [3], in experiment [4], in experiment [8] and in experiment [5] was “inactive” each time. The Potency result in experiment [6] and in experiment [7] was “inactive” throughout.
On to `O=C(O)c1ccccc1Nc1cccc(C(F)(F)F)c1`, for which the Potency result in experiment [1], in experiment [2], in experiment [3], in experiment [4], in experiment [8] and in experiment [5] was “inactive” in each case. Further, the Potency result in experiment [6] and in experiment [7] was “inactive” throughout.
For `N=C(N)N`, the Potency result in experiment [1], in experiment [2], in experiment [4], in experiment [8], in experiment [5] and in experiment [6] was “inactive” each time. Also, in experiment [7], the Potency result is “inactive”.
For `CCCCC1C(=O)N(c2ccccc2)N(c2ccc(O)cc2)C1=O` (stereo not given), the Potency in experiment [1] was 5.5 µM (active); in experiment [2], 8.41 µM (active); in experiment [4] it was 6.68 µM (active); in experiment [8], 21.1 µM (active); in experiment [7] it was 5.96 µM (active). Moreover, the Potency result in experiment [5] was “inactive”.
Regarding `CCOc1ccc2nc(S(N)(=O)=O)sc2c1`, the Potency result in experiment [1], in experiment [2], in experiment [4], in experiment [8], in experiment [5] and in experiment [6] was “inactive” each time. For the same compound, the Potency result in experiment [7] was “inactive”.
Turning to `Nc1ccc(C(=O)O)c(O)c1`, the Potency result in experiment [1], in experiment [2], in experiment [3], in experiment [4], in experiment [8] and in experiment [5] was “inactive” each time. Besides, the Potency entry in experiment [6] and in experiment [7] was “inactive” in each case.
As for `CN1CC(=O)N/C1=N/C(=O)Nc1cccc(Cl)c1`, the Potency result in experiment [1], in experiment [2], in experiment [3], in experiment [4], in experiment [8] and in experiment [5] was “inactive” each time. Besides, the Potency result in experiment [6] and in experiment [7] was “inactive” throughout.
In the case of `Cc1ccc(C(=O)c2ccc(CC(=O)O)n2C)cc1`, the Potency result in experiment [1], in experiment [2], in experiment [4], in experiment [8], in experiment [5] and in experiment [6] was “inactive” each time. In experiment [7], the Potency entry is “inactive”.
As for `COc1cc2c3cc1Oc1cc(ccc1O)C[C@@H]1c4c(cc(OC)c(O)c4Oc4ccc(cc4)C[C@@H]3N(C)CC2)CC[N+]1(C)C`, the Potency entry in experiment [1], in experiment [2], in experiment [4], in experiment [8], in experiment [5] and in experiment [6] was “inactive” throughout. The Potency result in experiment [7] is “inactive”.
In the case of `CCCCCCCCCCCC(=O)[O][Sn]([CH2]CCC)([CH2]CCC)[O]C(=O)CCCCCCCCCCC`, the Potency entry in experiment [1], in experiment [2], in experiment [3], in experiment [4], in experiment [8] and in experiment [5] was “inactive” in each case. For the same compound, the Potency result in experiment [6] and in experiment [7] was “inactive” each time.
On to `CC(=O)c1ccc(OCC(=O)N2CCCCC2)cc1`, for which the Potency result in experiment [1], in experiment [2], in experiment [3], in experiment [4], in experiment [8] and in experiment [5] was “inactive” in each case. For the same compound, the Potency entry in experiment [6] and in experiment [7] was “inactive” in each case.
Regarding `O=C(O)Cc1ccc2c(c1)C(=O)c1ccccc1CO2`, the Potency entry in experiment [1], in experiment [2], in experiment [4], in experiment [8], in experiment [5] and in experiment [6] was “inactive” in each case. Besides, the Potency entry in experiment [7] was “inactive”.
